These results are taken from PubChem BioAssay (NCATS).

The structures appear in SMILES notation. Results filed as inconclusive are left out. A call without a number means that no potency is given here. Unmarked numbers belong to inactive results. Activity calls are given as the source filed them. Calls come from the whole dose curve; as a rule, active = well fitted cell-killing curve with a large enough effect; inconclusive = small, poorly fitted or top-dose-only effect, or effect the other way; inactive = flat fitted curve, though single readings scatter. Where a SMILES comes first, the peptide text is derived from it. [ ]: non-standard residue; d: D form.

The assay concerns PA-1. The assay is described as follows: Primary qHTS to identify gynecologic anti-cancer compounds using libraries of approved drugs and bioactive compounds (AID 1345084). Note: nearly all actives have a fitted effect of over 55% in size. The following applies: Gynecologic cancer cell panel viability, ATPlite luminescence, 48 h; series mostly up to 57.5 µM. The method in brief:
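Cytotoxicity screen measuring ATP content by luciferase luminescence. Each compound is applied at five concentrations for 48 h at 37 C with 5% CO2.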
A general note: Quantitative high-throughput screening tests each substance at several concentrations.
For the compound `COc1ccc(C(OC2OC(CO)C(O)C(O)C2O)C(C)O)cc1` (stereo unspecified), the Potency result was “inactive”.
As for `CCOC(=O)N1CCC(NCCNC(=O)c2ccccc2C)CC1`, the Potency entry was “inactive”.
The same measure, in the same setting: under `CCC(C)C(=O)O[C@@H]1[C@@H](O)[C@@H](O[C@H]2O[C@H](CO)[C@@H](O)[C@H](O)[C@H]2O)O[C@H](CO)[C@H]1O` (stereo partly specified) stands “inactive”.
On the same count and under the same terms, then `Nc1ncnc2c1ncn2[C@H]1CCCO1`, with “inactive”.
Same read-out and setting: under `COc1cc(-c2cccc(O)c2)cc2c1OCO2` stands “inactive”; under `Nc1nc(CC(=O)Nc2ccc(CCNCC(O)c3ccccc3)cc2)cs1` (stereo unspecified), “inactive”; under `O=C(/C=C/c1c(C(=O)O)[nH]c2cc(Cl)cc(Cl)c12)Nc1ccccc1`, “inactive”.
For `CC1CCC2C(C)(C)C(O)CCC2(C)C12Cc1c(O)cc3c(c1O2)CN=C3N` (stereo unspecified), the Potency entry is “inactive”.
Still for that read-out and setting: then `CC[C@H]1OC(=O)C[C@@H](O)[C@H](C)[C@@H](O[C@@H]2O[C@H](C)[C@@H](O)[C@H](N(C)C)[C@H]2O)[C@@H](CCN2C[C@H](C)C[C@H](C)C2)C[C@@H](C)C(=O)/C=C/C(C)=C/[C@@H]1CO[C@@H]1O[C@H](C)[C@@H](O)[C@@H](OC)[C@H]1OC`, with “inactive”.
The same measure, in the same setting: then `C[C@]12C=CC(=O)C=C1CC[C@@H]1[C@@H]2[C@@H](O)C[C@@]2(C)[C@H]1CC[C@]2(O)C(=O)COC(=O)CCC(=O)O`, with “inactive”; and `CC(C)=CCc1ccc(Oc2c(O)cc(C)cc2CO)c(C(=O)O)c1O`, with “inactive”.
Same read-out and setting: then `NS(=O)(=O)NCCNc1nonc1C(=Nc1ccc(F)c(Br)c1)NO`, with “inactive”; and `CCC(=O)NS(=O)(=O)c1ccc(-c2c(-c3ccccc3)noc2C)cc1`, with “inactive”.
In the case of `CC(=O)OC1C(O)C(C)=C(CCC(C)CC(=O)O)C2(C)CCCC(C)(C)C12` (stereo unspecified), the Potency result is “inactive”.
In the case of `COC1=CC(=O)O[C@@H](/C=C/c2ccccc2)[C@@H]1O`, the Potency entry is “inactive”.
For the compound `C[C@@H]1O[C@@H](O[C@@H]2[C@@H](O)[C@@H](O)[C@H](O[C@@H]3[C@@H](O)[C@@H](O[C@]4(CO)O[C@H](CO)[C@@H](O)[C@@H]4OC(=O)/C=C/c4ccc(O)cc4)O[C@H](CO)[C@H]3OC(=O)/C=C/c3ccc(O)cc3)O[C@H]2C)[C@H](O)[C@H](O)[C@H]1O`, the activity change, negative = cytotoxicity was -5.64% [at 11.6 µM].
For the compound `COC(=O)[C@@H]1C2CC3c4[nH]c5ccccc5c4CCN3CC2CC[C@@H]1O` (stereo partly specified), the Potency result was “inactive”.
In the case of `C[C@@H]1O[C@@H](O[C@H]2[C@H](OC(=O)[C@]34CCC(C)(C)C[C@H]3C3=CCC5[C@@]6(C)CC[C@H](O[C@@H]7O[C@H](CO[C@@H]8OC[C@H](O)[C@H](O)[C@H]8O)[C@@H](O)[C@H](O)[C@H]7O)C(C)(C)C6CC[C@@]5(C)[C@]3(C)C[C@H]4O)OC[C@@H](O)[C@@H]2O)[C@H](O)[C@H](O)[C@H]1O[C@@H]1OC[C@H](O)[C@H](O[C@@H]2OC[C@@H](O)[C@H](O)[C@H]2O)[C@H]1O` (stereo partly specified), the activity change, negative = cytotoxicity is 1.4% [at 6.55 µM].
As to `CC(=O)N[C@H](Cc1ccc(O)cc1)C(=O)N[C@H](CCCN=C(N)N)C(=O)N[C@H](Cc1ccccc1)C(N)=O` (Ac-[dY]-[dR]-[dF]-NH2), the Potency entry is “inactive”.
Still for that read-out and setting: then `CC(NCc1ccc(OCc2cccc(F)c2)cc1)C(N)=O` (stereo unspecified), with “inactive”.
The same measure, in the same setting: then `Cc1coc2c1CC1OC1(C)CCC1OC1(C)C2` (stereo unspecified), with “inactive”; and `C[C@]12CCC[C@](C)(C(=O)O)C1CCC13C=C(CO)C(CCC12)C3` (stereo partly specified), with “inactive”.
Still for that read-out and setting: then `COc1cc(/C=C/C(=O)OC(C)(C)C(OC2OC(CO)C(O)C(O)C2O)C(=O)OCc2ccc(OC3OC(CO)C(O)C(O)C3O)cc2)ccc1O` (stereo unspecified), with “inactive”; and `COc1cc2c(cc1OC)CN(C(=O)[C@@H](NCc1ccncc1)C(C)(C)C)CC2`, with “inactive”.
For the compound `O=C1NCc2nc3ccccc3c(=O)n2C1Cc1c[nH]c2ccccc12` (stereo unspecified), the Potency result is “inactive”.
For `CC1=CC(=O)CC(C)(C)C1CCC(C)OC1OC(COC(=O)c2cc(O)c(O)c(O)c2)C(O)C(O)C1O` (stereo unspecified), the Potency entry was “inactive”.
Take `CC1C/C=C/C=C\CCCCC(O)C/C=C/C(=O)O1` (stereo unspecified): the Potency entry is “inactive”.
On the same count and under the same terms, under `CO[C@@]12CC3[C@@H]([C@@H](O)[C@@H](OC(C)=O)C4[C@](C)(COC(C)=O)CCC[C@]34C)[C@@H](C)C1=CC(=O)O2` (stereo partly specified) stands “inactive”; under `CC1(C)CCCC2(C)C(CO)C3CCC2C31` (stereo unspecified), “inactive”; under `O=C(O[C@H]1[C@@H]2C=CO[C@@H](O[C@@H]3O[C@H](CO)[C@@H](O)[C@H](O)[C@H]3O)[C@@H]2[C@@]2(CO)O[C@@H]12)c1ccc(O)c(O)c1`, “inactive”.
Regarding `C=CC(C)(C)C12CC3C(=O)NC(Cc4cnc[nH]4)C(=O)N3C1Nc1ccccc12` (stereo unspecified), the Potency entry was “inactive”.
